Only some compounds are listed: those with a hit (about 2.6% of all), similar ones and a draw of the others.
Cruzain inh Det: cruzain (T. cruzi) inhibition with detergent. P25779. purified cruzain, Z-FR-AMC fluorescence, 0.01% Triton. Potency, µM, hits mostly inhibitors. 200,000 compounds, 0.43% hits. AID 1478; further: nearly all actives have a fitted effect of over 40% in size
Target sequence (P25779 123-467 limits assumed): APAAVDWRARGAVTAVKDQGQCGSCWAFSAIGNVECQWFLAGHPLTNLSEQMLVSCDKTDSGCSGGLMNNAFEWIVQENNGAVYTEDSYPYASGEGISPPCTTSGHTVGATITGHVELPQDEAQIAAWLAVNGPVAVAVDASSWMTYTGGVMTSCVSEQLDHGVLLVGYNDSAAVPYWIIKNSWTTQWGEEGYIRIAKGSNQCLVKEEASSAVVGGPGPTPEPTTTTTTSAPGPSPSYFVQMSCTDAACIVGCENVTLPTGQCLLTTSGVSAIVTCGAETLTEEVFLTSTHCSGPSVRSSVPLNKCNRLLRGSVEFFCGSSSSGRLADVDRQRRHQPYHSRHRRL
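Cysteine protease activity tested under reducing, mildly acidic conditions (100 mM sodium acetate pH 5.5, 5 mM DTT) plus 0.01% Triton X-100. Cruzain 1.5 nM; substrate Z-FR-AMC 2 uM; 15 min compound preincubation at room temperature.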
Cruzain noTriton: cruzain (T. cruzi) inhibition without detergent; P25779; purified cruzain, Z-FR-AMC fluorescence, no detergent; Potency, µM, hits mostly inhibitors; 200,000 compounds, 2.3% hits; AID 1476; further: nearly all actives have a fitted effect of over 40% in size
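Detergent-free condition (0.00005% Triton X-100) in acetate buffer pH 5.5 with DTT. 1.5 nM enzyme and compound were pre-mixed 15 min, then 2 uM Z-FR-AMC substrate added; reaction progress from fluorescence change between first and third reads (60 s).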
Hits are given with their value; – = inactive; ? = inconclusive. The call rests on the fitted dose curve; in most records, active means well fitted curve in the direction sought with a large enough effect; inconclusive means small, poorly fitted or top-dose-only effect, or another doubt; inactive means no such curve, though single readings can be large; an effect the other way counts as inactive or inconclusive.

SMILES	Cruzain inh Det	Cruzain noTriton
CC1(C)Cc2c(C#N)c(N3CCN(C(=O)c4ccco4)CC3)nc(Cc3ccccc3)c2CO1	–	–
Cc1ccc(C)c(C(=O)c2c(N)c(-c3nc(-c4ccc5c(c4)OCO5)cs3)c3ccccn23)c1	–	5µM
CCOC(=O)c1c(O)c2c(n(Cc3ccco3)c1=O)CCCC2	–	–
NC(=S)N/N=C/c1ccccc1	–	–
COc1ccc(/C=C(/CC(=O)Nc2ccccc2)c2nc3ccccc3s2)cc1	–	?
Cc1ccc(C)c(OCCn2cc(C(=O)c3ccco3)c3ccccc32)c1	–	?
Cc1ccc(N(Cc2cccs2)C(=O)c2ccccc2Cl)cc1	–	–
O=c1cc(-c2ccccc2)c2ccc3c(c2o1)CN(Cc1ccccc1)CO3	–	?
Cc1ccc(NC(=O)CSc2nc3nccnc3c(=O)n2CCc2c[nH]c3ccccc23)cc1C	–	–
CCOC(=O)c1cccc(NS(=O)(=O)c2cc3c(cc2C)NC(=O)CO3)c1	–	–
Cc1ccc2c(=O)cc(C(=O)Nc3ccc(S(=O)(=O)N4CCC(C)CC4)cc3)oc2c1C	–	–
CCCOc1ccccc1N/C(=N/c1nc(C)cc(C)n1)NC(=O)Nc1ccc(Cl)cc1	–	7.9µM
Cc1ccc(NS(=O)(=O)c2ccc3c(c2)C(=O)c2ccccc2C3=O)c(C)c1	–	–
CC(=O)Nc1ccc(/C=N/NC(N)=S)cc1	–	11µM
CN(C)c1ccc(CNC(=O)C2CCN(S(=O)(=O)c3ccc4[nH]c(=O)ccc4c3)CC2)cc1	–	–
O=C(CSc1nc2ccccc2s1)Nc1ccc2c(c1)oc1ccccc12	–	16µM
CCOc1ccc(OCC)c(NS(=O)(=O)c2cc(-c3onc(C)c3C)ccc2OC)c1	–	–
COc1ccc(C2=C(C)C(=O)N(Cc3ccc(C(=O)Nc4cccc(F)c4)cc3)S2(=O)=O)cc1	–	?
CNC(=O)c1[nH]cnc1C(=O)Nc1ccccc1C	–	–
c1ccc2c(c1)c1cccc3ccc4cccc2c4c31	–	15.8µM
Cc1ccc(-n2c(=O)c3cccnc3n2CC(=O)Nc2ccc(Br)cc2)cc1C	–	?
O=C(NC(=S)Nc1cccc([N+](=O)[O-])c1)c1ccco1	–	–
O=c1c(O)cc(C2Oc3cc(O)cc(O)c3CC2O)cc2c(C3Oc4cc(O)cc(O)c4CC3O)cc(O)c(O)c12 (configuration not stated)	25µM	–
CC1Cc2cc(S(=O)(=O)N(C)c3ccc(Br)cc3)ccc2N1C(=O)C1CC1 (configuration not stated)	–	–
Cc1cccc(N2CC(C(=O)Nc3nnc(SCC(=O)Nc4cc(C)on4)s3)CC2=O)c1 (configuration not stated)	–	10µM
SMILES	Cruzain inh Det	Cruzain noTriton
COc1ccc(-c2cc3nc(-c4ccccc4)cc(N4CCC5(CC4)OCCO5)n3n2)cc1	22µM	?
Cc1ccc(C2c3[nH]c4ccccc4c3CCN2C(=O)Nc2ccc(C)c(C)c2)cc1 (configuration not stated)	–	?
Cc1ccc(NC(=O)CCn2c(=O)oc3ccccc32)cc1	–	–
COc1cc(/C=N/NC(N)=S)ccc1OC(=O)c1ccc(C)cc1	4.5µM	2.5µM
O=C(Cn1c(=O)oc2cc(S(=O)(=O)N3CCCC3)ccc21)Nc1ccc(F)cc1F	–	–
COc1ccc(C2c3c(oc4ccc(F)cc4c3=O)C(=O)N2Cc2ccc3c(c2)OCO3)cc1 (configuration not stated)	–	–
Cc1cccc2sc(NC(=O)C3CCN(S(=O)(=O)c4cc([N+](=O)[O-])ccc4Cl)CC3)nc12	–	20µM
CCOC(=O)C(=O)NCC(c1cccnc1)N1CCN(c2ccccc2)CC1 (configuration not stated)	–	–
COc1cccc(-c2cc(NCc3cnc(C)cn3)ncn2)c1	–	–
O=C1OCCN1C(=O)[C@H]1[C@H](c2ccc(F)cc2)C(c2ccc(F)cc2)=NN1c1ccc(Br)cc1	–	25µM
Cc1ccc(NC(=O)c2ccc(OC(=O)COc3cccc(Cl)c3)cc2)cc1	–	13µM
Cc1ccc2onc(CC(=O)N3CCN(c4ccc(F)cc4)CC3)c2c1	28.2µM	25.1µM
O=c1c(O)c(-c2cc(O)c(O)c(O)c2)oc2cc(O)cc(O)c12	?	13µM
COc1cc(OC)c(NC(=O)N2CCc3c([nH]c4ccccc34)C2c2ccccc2F)cc1Cl (configuration not stated)	–	16µM
Cc1ccc(Cn2ccc(NC(=O)c3cc(-c4ccccc4)on3)n2)cc1	–	–
Cc1ccc(-c2nnc(Nc3cccc(Cl)c3)c3ccccc23)cc1S(=O)(=O)N1CCOCC1	–	–

Assay outcomes from PubChem.
